Measurements: PubChem BioAssay AID493170 (National Center for Advancing Translational Sciences (NCATS), 2011)
Inconclusive results are not listed. A call without a number means that no potency is given here. Activity calls are given as the source filed them. Calls come from the whole dose curve; as a rule, active = well fitted inhibition curve with a large enough effect; inconclusive = small, poorly fitted or top-dose-only effect, or effect the other way; inactive = flat fitted curve, though single readings scatter.

Biological target: Ubiquitin carboxyl-terminal hydrolase 2 (Homo sapiens) (UniProt O75604)
Sequence (O75604 whole entry, looked up): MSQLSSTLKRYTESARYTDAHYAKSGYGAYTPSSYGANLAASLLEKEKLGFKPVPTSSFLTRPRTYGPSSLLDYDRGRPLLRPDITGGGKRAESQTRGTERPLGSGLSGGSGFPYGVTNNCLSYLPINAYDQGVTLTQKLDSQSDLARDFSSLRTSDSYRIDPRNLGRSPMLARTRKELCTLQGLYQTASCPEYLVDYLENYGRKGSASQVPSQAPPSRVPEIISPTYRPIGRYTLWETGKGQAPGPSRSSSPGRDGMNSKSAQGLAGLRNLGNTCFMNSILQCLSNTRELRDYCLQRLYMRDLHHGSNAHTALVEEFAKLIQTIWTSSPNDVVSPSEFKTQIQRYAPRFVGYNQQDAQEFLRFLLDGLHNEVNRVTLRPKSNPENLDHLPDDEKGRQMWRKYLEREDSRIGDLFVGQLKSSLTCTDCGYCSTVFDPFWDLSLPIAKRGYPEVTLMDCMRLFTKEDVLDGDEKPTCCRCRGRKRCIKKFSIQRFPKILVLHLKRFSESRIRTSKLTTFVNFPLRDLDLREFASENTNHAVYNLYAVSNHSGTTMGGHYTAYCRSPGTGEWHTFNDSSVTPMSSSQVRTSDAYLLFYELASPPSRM
Test: Ub-rhodamine 110 based assay for inhibitors Ubiquitin-specific Protease USP2a; note: nearly all actives have a fitted effect of over 50% in size
Details: USP2a Ub-rhodamine110 cleavage, fluorescence; series mostly up to 38.3 µM
How it was run: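 5 nM USP2a preincubated with compounds for 30 min at RT in 20 mM Tris-HCl pH 8.0, 2 mM CaCl2, 2 mM beta-mercaptoethanol, 0.05% CHAPS. Cleavage of 150 nM Ub-rhodamine 110 read kinetically (Ex 485/Em 531) for 7 min.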
Potency is the fitted concentration of half-maximal effect.

Row | SMILES | Potency
1 | O=C(NN=Cc1ccc(N2CCOCC2)s1)c1ccc([N+](=O)[O-])cc1 | inactive
2 | CCCn1c(N2CCN(Cc3cccc(C)c3)CC2)nc2c1c(=O)[nH]c(=O)n2C | inactive
3 | Cn1c(SCc2nc3ccccc3s2)nnc1-c1cccs1 | inactive
4 | O=C(N/N=C/c1cc(Cl)c(O)c(Cl)c1)c1cc2c(ccc3ccccc32)o1 | 11.2 µM (active)
5 | O=C(Nc1ncccc1Cl)c1cccc(F)c1 | inactive
6 | O=C(Cc1cc(=O)[nH]c(=O)[nH]1)NCC1CCCO1 (centres undefined) | inactive
7 | CSc1ccc(NC(=O)CSc2nc3[nH]c(=O)cc(O)c3s2)cc1 | 5.62 µM (active)
8 | Cc1nc2cc3ccccc3cc2c(=O)[nH]1 | inactive
9 | CC(C)Cn1c(SCC(N)=O)nnc1-c1cccc(S(=O)(=O)N2CCOCC2)c1 | inactive
10 | CCOC(=O)COc1ccccc1/C=N/O | inactive
11 | CC(C)(C)C1CCc2nc(NC(=O)Cc3cn4ccsc4n3)sc2C1 (centres undefined) | inactive
12 | CC(C)c1ccc(Nc2nnc(SCC(=O)c3nnc(-c4ccccc4)o3)s2)cc1 | 2.82 µM (active)
13 | CN(C)C=Nc1ncc2c3ccccc3n(CCN(C)C)c2c1C#N | inactive
14 | O=C(CSCc1cnn(-c2ccccc2)c1-n1cccc1)NCC1CCCO1 (centres undefined) | inactive
15 | Cc1ccc(-c2nc(N/N=C/c3ccncc3)c3ccccc3n2)cc1 | 11.2 µM (active)
16 | CCOc1ccc(C(=O)c2ccc(OCC)c(N)c2)cc1N | inactive
17 | Cc1ccc(C(=O)NCCCc2ccccc2)s1 | inactive
18 | CC1=NN(c2ccc(C)cc2)C(=O)/C1=C/c1ccc(-c2cc([N+](=O)[O-])ccc2O)o1 | 10 µM (active)
19 | Cc1noc(/C=C/c2ccco2)c1S(=O)(=O)N1CCC(C(=O)N(C)Cc2ccccc2)CC1 | 10 µM (active)
20 | CCCn1nnc(NC(=O)c2cccc(OCC(C)C)c2)n1 | inactive

Row | SMILES | Potency
21 | C#CCOCCOCCOCCNc1nc(N2CCN(C(=O)CCCCCCCCCCNC(=O)[C@H]([C@@H](C)CC)n3cc(CCCCCN)nn3)CC2)nc(N2CCN(C(=O)CCCCCCCCCCNC(=O)[C@H](CCCCN)n3cc(CCCC(=O)O)nn3)CC2)n1 | inactive
22 | O=C(/C=C/c1ccc(Cl)c([N+](=O)[O-])c1)Nc1ccc(N2CCCC2)cc1 | 12.6 µM (active)
23 | N#CC(c1ccccc1)c1ccc(C(=O)c2ccc(F)cc2)cc1 (centres undefined) | inactive
24 | COCc1c(C(=O)OCC(=O)c2c(N)n(CC(C)C)c(=O)n(C)c2=O)oc2ccccc12 | inactive
25 | O=C1CC(Nc2ccc(N3CCOCC3)cc2)C(=O)N1c1cccc(C(F)(F)F)c1 (centres undefined) | inactive
26 | O=[N+]([O-])c1cc(-c2ccc(/C=N\n3cnnc3)o2)cc([N+](=O)[O-])c1 | 11.2 µM (active)
27 | C=CC[C@H](CC(=O)N[C@H](CO)Cc1ccccc1)C(=O)N[C@H](COC(=O)[C@@H](CC=C)CC(=O)OC(C)(C)C)Cc1c[nH]c2ccccc12 | inactive
28 | COc1cccc(N2CCN(C(=O)CN(C)S(=O)(=O)c3ccc4c(c3)CCC(=O)N4)CC2)c1 | inactive
29 | CCO[C@H]1OC(C(=O)N2CCCCCCC2)=C[C@@H](c2ccc(C(F)(F)F)cc2)[C@@H]1CCCO | inactive
30 | Cc1ccccc1N=C1NC(=O)CS1 | inactive
31 | Cc1ccc2[nH]c3c(c2c1)CN(C(=O)CN1CCSCC1)CC3 | inactive
32 | COCCN1Cc2cccc(C(=O)N3CCN(c4cc(C)ccc4C)CC3)c2C1=O | inactive
33 | Cc1ccc(/C=C/S(=O)(=O)N2CCC(C(=O)O)CC2)cc1 | inactive
34 | Cc1c(O)c(CN2CCCC2)cc2c3c(c(=O)oc12)CCC3 | inactive
35 | COc1ccc(/C=C2\SC(=O)N(CCC(=O)Nc3ccc(S(=O)(=O)Nc4nccs4)cc3)C2=O)cc1 | 10 µM (active)
36 | O=[N+]([O-])c1ccc(Sc2nnnn2-c2ccccc2)c(Cl)c1 | inactive
37 | O=C(O)CC(C(=O)O)N1C(=O)/C(=C/C=C/c2ccco2)SC1=S (centres undefined) | inactive
38 | COc1cccc(N2C(=O)C3CCCN3C2c2ccc(N(C)C)cc2)c1 (centres undefined) | inactive
39 | CC1=NN(c2ccc(C(=O)O)cc2)C(=O)/C1=C\c1ccc(OC(=O)c2cccs2)cc1 | inactive
